From PubChem BioAssay
Calls of active or inactive are those of the source. Unless noted, the rule behind the calls is not given here.

Experiments:
[1] = compounds altering circadian rhythm period length – cell-based, LOPAC library, luminescence reporter (AID 2774); settings: circadian reporter cells, at 7 µM, actives lie on both sides;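 note: values are relative to mean of DMSO wells on each plate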
[2] = system: Hepatitis C virus NS3 helicase; test: blockers of NS3h binding to ssDNA – biochemical, fluorescence polarization, LOPAC1280 library, primary screen (AID 687035; in the data active = inhibition above about 37%); settings: Purified HCV NS3 helicase, Cy5-dT15 ssDNA binding fluorescence polarization; stronger effect = higher value; concentration not given here
[3] = compounds altering Cy5-DNA-NS3h complex signal – biochemical, LOPAC1280, artefact control for HCV NS3 helicase inhibitor project (AID 687037); settings: Cy5-DNA-NS3h complex fluorescence interference counterscreen
[4] = viability loss with induced miR-34 in A549 – imaging, A549 dox-inducible miR-34, nuclei and caspase counts, primary screen (AID 1347080;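 active = compounds whose cell count with miR-34 switched on is under 0.7 times the count with it off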); settings: A549 miR-34 inducible, Hoechst nuclei count, 48 h
[5] = blockers of cellular phospholipid synthesis – cell-based, LOPAC library, screen 4, primary screen (AID 1347384); settings: animal cells, phospholipid biosynthesis inhibition screen; at 10 µM
[6] = galactose survival enhancers in mitochondrial complex I cybrids – cell-based, galactose medium, ATP luminescence, primary screen (AID 1645843;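 active = z-score of at least 1.8 in each of two replicates, scored against plate mean and spread of sample wells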;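 note: positive z means more ATP and so rescue of galactose-driven cybrid death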); settings: complex I mutant cybrid cells, 72 h, stronger effect = higher value
[7] = stronger effect = lower value, cell number ratio, induced over uninduced
[8] = measured here: relative caspase fold change +Dox/-Dox
[9] = measured here: total cells with miR-34 induction, stronger effect = lower value
[10] = measured here: total cells without miR-34 induction

| SMILES | period change [1] | inhibition [2] | fluorescence ratio (interference) [3] | fold change [4, 7] | fold change [4, 8] | cell count [4, 9] | cell count [4, 10] | outcome [5] | z-score [6] |
| --- | --- | --- | --- | --- | --- | --- | --- | --- | --- |
| O=c1[nH]c(=O)c2nc3ccccc3nc2[nH]1 | -0.07 h (inactive) | -1% (inactive) | 1 (inactive) | 1.04 (inactive) | 1.29 | 8690 | 8380 | inactive | 0.695 (inactive) |
| NO | -0.195 h (inactive) | 1% (inactive) | 1 (inactive) | 1.15 (inactive) | 1.06 | 10000 | 8720 | inactive | 0.49 (inactive) |
| COC(=O)C(N)Cc1ccc(Cl)cc1 (centres undefined) | -0.02 h (inactive) | 1% (inactive) | 1 (inactive) | 0.984 (inactive) | 1.85 | 9580 | 9740 | inactive | 0.46 (inactive) |
| O[Si](CCCN1CCCCC1)(c1ccc(F)cc1)C1CCCCC1 (centres undefined) | -0.3 h (inactive) | -2% (inactive) | 1 (inactive) | 0.937 (inactive) | 1.64 | 8140 | 8690 | inactive | -0.95 (inactive) |
| CC(=O)N[C@@H](Cc1c[nH]c2ccccc12)C(=O)OCc1cc(C(F)(F)F)cc(C(F)(F)F)c1 | 0.005 h (inactive) | -3% (inactive) | 0.9 (inactive) | 1.03 (inactive) | 1.8 | 9980 | 9690 | inactive | -0.03 (inactive) |
| COc1ccc(CCn2nnnc2C2(c3ccc(C)cc3)CC2)cc1 | – | -4% (inactive) | 1.1 (inactive) | 1.09 (inactive) | 0.893 | 8770 | 8010 | inactive | -0.23 (inactive) |
| CCN(CC)CCNC(=O)c1ccc(NS(C)(=O)=O)cc1 | – | -2% (inactive) | 1.1 (inactive) | 1.02 (inactive) | 0.826 | 10400 | 10100 | inactive | 0.325 (inactive) |
| Oc1ccc(/C=C/c2ccc(/C=C/c3ccc(O)cc3)c(Br)c2)cc1 | – | -3% (inactive) | 1 (inactive) | 1.33 (inactive) | 1.11 | 3040 | 2280 | inactive | 0.44 (inactive) |
| Cc1cc(Cn2cnc3c2C[C@@H](C(=O)O)N(C(=O)C(c2ccccc2)c2ccccc2)C3)ccc1N | – | 0% (inactive) | 1 (inactive) | 1.01 (inactive) | 2.03 | 10300 | 10200 | inactive | 0.405 (inactive) |
| Nc1nc2c(ncn2[C@@H]2O[C@H](CO)[C@@H](O)[C@@H]2O)c(=O)[nH]1 | – | -2% (inactive) | 1 (inactive) | 0.934 (inactive) | 1.54 | 8710 | 9330 | inactive | 4.94 (active) |
| CCCC(CCC)C(=O)OC1CC2CCC(C1)[N+]2(C)C (centres undefined) | – | 0% (inactive) | 1.1 (inactive) | 0.959 (inactive) | 1.54 | 9840 | 10300 | inactive | -0.005 (inactive) |
| C[C@](Cc1ccc(O)c(O)c1)(NN)C(=O)O | – | -4% (inactive) | 1 (inactive) | 0.947 (inactive) | 1.36 | 9110 | 9620 | inactive | -1.02 (inactive) |
| O=C1NCc2c1c1c3ccccc3[nH]c1c1[nH]c3ccccc3c21 | – | -1% (inactive) | 1 (inactive) | 1.15 (inactive) | 0.688 | 1560 | 1350 | inactive | -0.89 (inactive) |
| CC(C)c1cccc(C(C)C)c1N1C(=O)c2ccc(O)cc2C1=O | – | 0% (inactive) | 0.9 (inactive) | 1.39 (inactive) | 0.841 | 1810 | 1300 | inactive | 0.3 (inactive) |
| N[C@H](CCCP(=O)(O)O)C(=O)O | – | -1% (inactive) | 1.1 (inactive) | 0.903 (inactive) | 1.61 | 9420 | 10400 | inactive | 0.08 (inactive) |
| c1ccc2c(c1)CC(N1CCN(c3cccc4c3OCCO4)CC1)C2 | – | -2% (inactive) | 1 (inactive) | 1.01 (inactive) | 1.01 | 8000 | 7890 | inactive | 0.255 (inactive) |
| CN(CC[C@@H](Oc1ccc(C(F)(F)F)cc1)c1ccccc1)CC(=O)O | – | -2% (inactive) | 0.9 (inactive) | 1.05 (inactive) | 2.04 | 10800 | 10300 | inactive | 0.395 (inactive) |
| Cc1cc(NC2CCCCC2)nc(-n2nc(C)cc2C)n1 | – | -5% (inactive) | 1 (inactive) | 1.09 (inactive) | 0.728 | 9360 | 8610 | inactive | -1.04 (inactive) |
| CC[n+]1c(/C=C/C=C2/N(C)c3ccccc3C2(C)C)sc2ccccc21 | – | 1% (inactive) | 0.9 (inactive) | 1.18 (inactive) | 0.865 | 1270 | 1080 | inactive | -1.04 (inactive) |
| COc1ccc(/C=C2\COc3ccc(C)cc3C2=O)cc1O | – | 1% (inactive) | 1 (inactive) | 1.16 (inactive) | 2.59 | 3090 | 2660 | inactive | -1.36 (inactive) |
| O=c1[nH]c(=S)[nH]c(-c2ccccc2)c1Cc1c(O)ccc2ccccc12 | – | 0% (inactive) | 1 (inactive) | 0.946 (inactive) | 1.58 | 8710 | 9210 | inactive | 0.53 (inactive) |
| O=c1cc(-c2ccccc2F)[nH]c2cc3c(cc12)OCO3 | – | -7% (inactive) | 0.9 (inactive) | 1.11 (inactive) | 0.744 | 1710 | 1540 | inactive | -0.62 (inactive) |
| C=C1C[C@@]23CC[C@H]4[C@@](C)(CCC[C@@]4(C)C(=O)O)[C@@H]2CC[C@]1(O)C3 | – | -3% (inactive) | 1 (inactive) | 0.931 (inactive) | 1.06 | 9720 | 10400 | inactive | 0.98 (inactive) |
